In PubChem BioAssay (EPA / NIEHS):
Active and inactive are the calls of the source. How the source made its calls: active means hit-call score of the fitted dose curve at least 0.9, where 1 is the maximum; inactive means score below 0.9.

Assays:
Details in all cases: mRNA level, 48 h; actives raise or lower the signal
[1] = read-out: Cytochrome P450 7A1 (Homo sapiens) (UniProt P22680); test: LTEA_HepaRG_CYP7A1: Life Technologies and Expression Analysis (LTEA) Assay for Cytochrome P450 7A1 (CYP7A1) using HepaRG (AID 2283496)
Method in brief: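 Gene expression endpoint in human HepaRG liver cells treated for 48 h with test chemicals (up to 100 uM, 0.5% DMSO). Values come from bidirectional concentration-response fitting versus DMSO.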

[2] = read-out: Glutathione S-Transferase (GSTA2), GSTA2 (gene 2939); test: LTEA_HepaRG_GSTA2: Life Technologies and Expression Analysis (LTEA) Assay for Glutathione S-Transferase (GSTA2) using HepaRG (AID 2283497)
Method in brief: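 Human HepaRG cells, plated 48 h, then exposed in serum-free induction medium for 48 h to eight half-log concentrations up to 100 uM in 0.5% DMSO, duplicate. GSTA2 mRNA by qRT-PCR, normalized to ACTB/GAPDH/POLR2A; bidirectional fit versus DMSO.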

[3] = read-out: Glutamate-cysteine ligase catalytic (GCLC), GCLC (gene 2729); test: LTEA_HepaRG_GCLC: Life Technologies and Expression Analysis (LTEA) Assay for Glutamate-cysteine ligase catalytic (GCLC) using HepaRG (AID 2283498)
Method in brief: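 Differentiated human HepaRG cells, plated 48 h then switched to serum-free induction medium, were exposed in duplicate for 48 h to 8 half-log concentrations topping at 100 uM in 0.5% DMSO. GCLC mRNA was quantified by qRT-PCR against ACTB, GAPDH and POLR2A.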

[4] = read-out: growth arrest and DNA damage 45 (GADD45G), GADD45G (gene 10912); test: LTEA_HepaRG_GADD45G: Life Technologies and Expression Analysis (LTEA) Assay for growth arrest and DNA damage 45 (GADD45G) using HepaRG (AID 2283499)
Method in brief: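 Differentiated human HepaRG cells in serum-free induction medium were exposed for 48 h to 8 half-log concentrations up to 100 uM in 0.5% DMSO, in duplicate. GADD45G mRNA was measured by TaqMan qRT-PCR, normalised to ACTB, GAPDH and POLR2A, and fitted bidirectionally against DMSO.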

[5] = read-out: Glutamate-cysteine ligase regulatory (GCLM), GCLM (gene 2730); test: LTEA_HepaRG_GCLM: Life Technologies and Expression Analysis (LTEA) Assay for Glutamate-cysteine ligase regulatory (GCLM) using HepaRG (AID 2283500)
Method in brief: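 Differentiated human HepaRG cells exposed 48 h in serum-free induction medium to 8-point half-log concentrations (top 100 uM, 0.5% DMSO), in duplicate. GCLM mRNA quantified by qRT-PCR, normalized to ACTB, GAPDH, POLR2A; bidirectional fitting versus DMSO.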

[6] = read-out: Glutathione S-transferase M3 (GSTM3), GSTM3 (gene 2947); test: LTEA_HepaRG_GSTM3: Life Technologies and Expression Analysis (LTEA) Assay for Glutathione S-transferase M3 (GSTM3) using HepaRG (AID 2283501)
Method in brief: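 Differentiated HepaRG cells in serum-free induction medium were exposed in duplicate for 48 h to 8 half-log concentrations up to 100 uM in 0.5% DMSO. GSTM3 mRNA was measured by TaqMan qRT-PCR, normalized to ACTB/GAPDH/POLR2A, and fitted bidirectionally versus DMSO.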

[7] = read-out: Heat shock 70 kDa protein 1 (HSPA1A), gene 3303; test: LTEA_HepaRG_HSPA1A: Life Technologies and Expression Analysis (LTEA) Assay for Heat shock 70 kDa protein 1 (HSPA1A) using HepaRG (AID 2283502)
Method in brief: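 Differentiated human HepaRG cells in serum-free induction medium were exposed in duplicate for 48 h to eight concentrations (top 100 uM, half-log steps, 0.5% DMSO). HSPA1A mRNA was quantified by qRT-PCR, normalized to ACTB, GAPDH and POLR2A, and fitted bidirectionally against DMSO.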

[8] = read-out: Hypoxia-inducible factor 1-alpha (Homo sapiens) (UniProt Q16665); test: LTEA_HepaRG_HIF1A: Life Technologies and Expression Analysis (LTEA) Assay for Hypoxia-inducible factor 1 (HIF1A) Trancription factor using HepaRG (AID 2283503)
Method in brief: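 HepaRG, 48 h exposure, 8-pt half-log series from 100 uM, 0.5% DMSO vehicle, duplicates. Readout: HIF1A transcript by qRT-PCR (Fluidigm array), housekeeping-normalised. Bidirectional curve fit vs DMSO baseline.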

[9] = read-out: 3-Hydroxy-3-Methylglutaryl-CoA Synthase 2 (HMGCS2), HMGCS2 (gene 3158); test: LTEA_HepaRG_HMGCS2: Life Technologies and Expression Analysis (LTEA) Assay for 3-Hydroxy-3-Methylglutaryl-CoA Synthase 2 (HMGCS2) using HepaRG (AID 2283504)
Method in brief: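 Differentiated human HepaRG cells were exposed in duplicate for 48 h in serum-free induction medium to eight concentrations (top 100 uM, half-log steps, 0.5% DMSO). HMGCS2 mRNA was quantified by TaqMan qRT-PCR, normalised to ACTB, GAPDH and POLR2A, then fitted bidirectionally against DMSO.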

[10] = read-out: HGF (gene 3082); test: LTEA_HepaRG_HGF: Life Technologies and Expression Analysis (LTEA) Assay for Hepatocyte Growth Facto (HGF) using HepaRG (AID 2283505)
Method in brief: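 Differentiated human HepaRG cells in serum-free induction medium were exposed in duplicate for 48 h to eight concentrations (top 100 uM, half-log steps, 0.5% DMSO). HGF mRNA was quantified by qRT-PCR, normalized to ACTB, GAPDH and POLR2A.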

[11] = read-out: Insulin Like Growth Factor 1 (IGF1), IGF1 (gene 3479); test: LTEA_HepaRG_IGF1: Life Technologies and Expression Analysis (LTEA) Assay for Insulin Like Growth Factor 1 (IGF1) using HepaRG (AID 2283506)
Method in brief: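 Differentiated human HepaRG cells were dosed for 48 h in serum-free induction medium with 0.5% DMSO, eight half-log concentrations up to 100 uM, in duplicate. IGF1 mRNA was quantified by qRT-PCR normalized to ACTB, GAPDH, POLR2A; bidirectional fitting versus DMSO.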

[12] = read-out: Intercellular Adhesion Molecule 1 (ICAM1), ICAM1 (gene 3383); test: LTEA_HepaRG_ICAM1: Life Technologies and Expression Analysis (LTEA) Assay for Intercellular Adhesion Molecule 1 (ICAM1) using HepaRG (AID 2283507)
Method in brief: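 Differentiated HepaRG cells in serum-free induction medium were exposed in duplicate for 48 h to eight half-log concentrations up to 100 uM in 0.5% DMSO. Transcript levels were measured by qRT-PCR normalized to ACTB, GAPDH and POLR2A; bidirectional fits relative to DMSO.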

[13] = read-out: Insulin-like growth factor-binding protein 1 (IGFBP1), IGFBP1 (gene 3484); test: LTEA_HepaRG_IGFBP1: Life Technologies and Expression Analysis (LTEA) Assay for Insulin-like growth factor-binding protein 1 (IGFBP1) using HepaRG (AID 2283508)
Method in brief: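 Differentiated human HepaRG cells in serum-free induction medium were exposed in duplicate for 48 h to eight concentrations, top 100 uM with half-log dilutions, in 0.5% DMSO. Transcript levels came from qRT-PCR normalised to ACTB, GAPDH and POLR2A, fitted bidirectionally against DMSO.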

[14] = read-out: Interleukin 6 (IL6), IL6 (gene 3569); test: LTEA_HepaRG_IL6: Life Technologies and Expression Analysis (LTEA) Assay for Interleukin 6 (IL6) using HepaRG (AID 2283509)
Method in brief: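 Differentiated human HepaRG cells, plated 48 h then switched to serum-free induction medium, were exposed in duplicate for 48 h to eight half-log concentrations up to 100 uM in 0.5% DMSO. IL6 mRNA measured by qRT-PCR, normalized to ACTB/GAPDH/POLR2A.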

[15] = read-out: Interleukin 6 Receptor (IL6R), IL6R (gene 3570); test: LTEA_HepaRG_IL6R: Life Technologies and Expression Analysis (LTEA) Assay for Interleukin 6 Receptor (IL6R) using HepaRG (AID 2283510)
Method in brief: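 Differentiated human HepaRG cells, plated 48 h then switched to serum-free induction medium, were dosed in duplicate for 48 h at eight half-log concentrations up to 100 uM in 0.5% DMSO. IL6R mRNA quantified by qRT-PCR, normalized to ACTB/GAPDH/POLR2A; bidirectional fit versus DMSO.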

[16] = read-out: Potassium channel subfamily K member 1 (KCNK1), KCNK1 (gene 3775); test: LTEA_HepaRG_KCNK1: Life Technologies and Expression Analysis (LTEA) Assay for Potassium channel subfamily K member 1 (KCNK1) using HepaRG (AID 2283511)
Method in brief: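 Differentiated human HepaRG cells in serum-free induction medium were exposed in duplicate for 48 h to 8 half-log concentrations up to 100 uM in 0.5% DMSO. KCNK1 mRNA was measured by TaqMan qRT-PCR, normalized to ACTB, GAPDH and POLR2A, and fitted bidirectionally versus DMSO.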

[17] = read-out: Keratin 19 (KRT19), KRT19 (gene 3880); test: LTEA_HepaRG_KRT19: Life Technologies and Expression Analysis (LTEA) Assay for Keratin 19 (KRT19) using HepaRG (AID 2283512)
Method in brief: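 Differentiated human HepaRG cells, plated 48 h, were exposed in duplicate for 48 h in serum-free induction medium to eight half-log concentrations up to 100 uM in 0.5% DMSO. KRT19 mRNA was quantified by qRT-PCR, normalized to ACTB, GAPDH and POLR2A, and fitted bidirectionally versus DMSO.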

[18] = read-out: JUN Transcription Factor, JUN (gene 3725); test: LTEA_HepaRG_JUN: Life Technologies and Expression Analysis (LTEA) Assay for JUN Transcription Factor using HepaRG (AID 2283513)
Method in brief: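 Differentiated HepaRG cells were exposed to chemicals for 48 h in serum-free induction medium, 8 concentrations from 100 uM in half-log steps, 0.5% DMSO vehicle, in duplicate. JUN mRNA was quantified by TaqMan qRT-PCR, normalized to ACTB, GAPDH, POLR2A.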

[19] = read-out: Lipase C (LIPC), LIPC (gene 3990); test: LTEA_HepaRG_LIPC: Life Technologies and Expression Analysis (LTEA) Assay for Lipase C (LIPC) using HepaRG (AID 2283514)
Method in brief: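 Differentiated human HepaRG cells in serum-free induction medium were exposed in duplicate for 48 h to eight concentrations (top 100 uM, half-log steps, 0.5% DMSO). LIPC mRNA was quantified by TaqMan qRT-PCR, normalized to ACTB, GAPDH and POLR2A, with bidirectional fitting versus DMSO.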

[20] = read-out: Lipoprotein lipase (LPL), LPL (gene 4023); test: LTEA_HepaRG_LPL: Life Technologies and Expression Analysis (LTEA) Assay for Lipoprotein lipase (LPL) using HepaRG (AID 2283515)
Method in brief: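 Differentiated human HepaRG cells in serum-free induction medium were exposed in duplicate for 48 h to eight half-log concentrations (top 100 uM) in 0.5% DMSO. LPL mRNA was quantified by TaqMan qRT-PCR, normalized to ACTB, GAPDH and POLR2A.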

Measured: outcome

Chain of Hypoxia-inducible factor 1-alpha (Homo sapiens) (Q16665 whole entry, looked up): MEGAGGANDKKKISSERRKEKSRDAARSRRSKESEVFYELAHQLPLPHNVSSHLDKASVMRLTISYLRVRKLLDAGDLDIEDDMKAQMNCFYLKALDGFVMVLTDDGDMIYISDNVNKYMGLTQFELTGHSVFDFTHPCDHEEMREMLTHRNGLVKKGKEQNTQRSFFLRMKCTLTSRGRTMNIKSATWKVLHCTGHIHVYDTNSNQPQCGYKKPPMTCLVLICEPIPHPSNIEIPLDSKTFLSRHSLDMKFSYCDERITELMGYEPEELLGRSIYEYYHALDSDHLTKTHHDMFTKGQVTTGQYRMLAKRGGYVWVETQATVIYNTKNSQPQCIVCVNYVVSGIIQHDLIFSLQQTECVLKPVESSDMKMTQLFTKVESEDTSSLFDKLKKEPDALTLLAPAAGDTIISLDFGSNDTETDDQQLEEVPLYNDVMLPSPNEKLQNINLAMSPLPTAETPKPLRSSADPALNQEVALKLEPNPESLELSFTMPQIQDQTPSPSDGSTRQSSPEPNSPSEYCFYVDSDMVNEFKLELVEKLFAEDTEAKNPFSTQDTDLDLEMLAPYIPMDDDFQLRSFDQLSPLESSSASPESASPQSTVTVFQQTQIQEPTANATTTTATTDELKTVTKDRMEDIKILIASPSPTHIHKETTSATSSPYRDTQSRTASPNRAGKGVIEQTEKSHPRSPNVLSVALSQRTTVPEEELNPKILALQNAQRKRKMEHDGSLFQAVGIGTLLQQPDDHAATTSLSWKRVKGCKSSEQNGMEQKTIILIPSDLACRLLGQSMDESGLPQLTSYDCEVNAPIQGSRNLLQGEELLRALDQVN

CCNc1nc(Cl)nc(NCC)n1
inactive: all assays above
